# Test results taken from PMC5540273 (PLoS ONE, 2017).
# Experiments:
# Conditions in all cases: concentration: 1 μM, replicates: in singlicate; n = 1
# CLK2 = system: CLK2
# CLK3 = system: CLK3
# CLK4 = system: CLK4
# CSF1R-autoinhibited = system: CSF1R-autoinhibited
# CSF1R = system: CSF1R
# CSK = system: CSK
# CSNK1A1L = system: CSNK1A1L
# CSNK1A1 = system: CSNK1A1
# CSNK1D = system: CSNK1D
# CSNK1E = system: CSNK1E
# 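Further: KINOMEscan kinase panel screen.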
Compound,%Inh (CLK2),%Inh (CLK3),%Inh (CLK4),%Inh (CSF1R-autoinhibited),%Inh (CSF1R),%Inh (CSK),%Inh (CSNK1A1L),%Inh (CSNK1A1),%Inh (CSNK1D),%Inh (CSNK1E)
CC(=O)Nc1cn2nc(Oc3cccc(NC(=O)c4cccc(C(F)(F)F)c4)c3)ccc2n1,13%,54%,0%,82%,100%,44%,21%,12%,4%,44%
COc1ccc(C)c(Nc2ccnc(Nc3ccc(-c4cnc[nH]4)cc3)n2)c1.Cl [GW784041],0%,7%,13%,0%,67%,9%,2%,21%,16%,27%
CCNC(=O)/C=C/c1n[nH]c2cc(Sc3ccccc3C(=O)NC)ccc12,0%,14%,3%,36%,99.8%,3%,0%,21%,0%,18%
Cc1cc(-c2ccnc(Nc3cccc(C#N)c3)n2)cc(C)c1O [GSK1440913],89%,91.5%,95.8%,13%,14%,0%,30%,0%,76%,90.3%
CSc1ccc(NC2=C(c3ccc(Cl)cc3)C(=O)NC2=O)cc1 [SB-317658],26%,0%,19%,0%,30%,21%,0%,20%,1%,6%
CCNc1nccc(-c2c(-c3ccc(F)cc3)ncn2C2CCN(C)CC2)n1,45%,0%,13%,0%,0%,25%,56%,93%,98.6%,99.9%
COc1cc(Nc2nccc(N3CCC(NS(=O)(=O)c4ccc(NC(C)=O)cc4)CC3)n2)cc(OC)c1OC [GSK1379825],0%,23%,39%,7%,19%,0%,3%,8%,0%,21%
Cl.Cl.NC(CNC(=O)c1cc(Br)c(-c2ccnc3[nH]ccc23)s1)c1ccccc1 (stereo not shown) [GSK1322949],88%,73%,91.5%,7%,29%,0%,47%,87%,89%,90.8%
COc1cc(Nc2ccnc3cc(-c4ccncc4)ccc23)cc(OC)c1OC.Cl [GW494610],0%,0%,29%,22%,49%,79%,18%,11%,46%,38%
N#CC1(c2cccc(C(=O)Nc3cccc(Oc4ccc5nc(NC(=O)C6CC6)sc5n4)c3)c2)CC1,4%,0%,17%,87%,100%,25%,0%,0%,14%,0%
COC(=O)Nc1nc2ccc(Oc3ccc(CC(=O)Nc4cc(C(F)(F)F)ccc4F)cc3)cc2[nH]1 [GW680903],0%,0%,3%,50%,71%,0%,0%,0%,0%,0%
CCn1c(-c2nonc2N)nc2c(-c3ccccc3)ncc(OCCCN)c21.O=C(O)C(F)(F)F.O=C(O)C(F)(F)F [GSK260205],0%,5%,4%,0%,2%,0%,46%,69%,94.2%,98.7%
COC(=O)Nc1nc2ccc(Oc3ccc(NC(=O)Nc4cc(C(F)(F)F)ccc4F)cc3)cc2[nH]1.Cl [GW654607],0%,0%,48%,30%,99.8%,0%,0%,0%,0%,13%
CC(C)NCC(Cc1ccccc1)NC(=O)c1cc(Br)c(-c2ccnc3[nH]ccc23)s1.Cl.Cl (stereo not shown) [GSK1383281],44%,22%,25%,0%,46%,6%,5%,0%,26%,33%
O=C(Nc1n[nH]c2cc(-c3cccs3)ccc12)C1CC1 [SB-731284],21%,13%,0%,0%,0%,13%,0%,20%,0%,8%
O=C(O)C(F)(F)F.O=c1[nH]ccc2nc(N[C@@H]3CCNC3)nc(Nc3ccc4c(c3)S(=O)(=O)CC4)c12 [GSK2181306],95%,17%,80%,0%,86%,5%,90%,97.7%,96.7%,96.3%
